# Source: PubChem BioAssay
# Gli-Sufu antag: Gli-Sufu pathway antagonists, primary screen, luciferase luminescence, Sufu-KO-LIGHT cells, uHTS. 340,000 tested, 0.74% active. Sufu-KO-LIGHT fibroblasts, Gli luciferase reporter luminescence. inhibition, % at 5 µM. AID 588413, 2011;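 active = inhibition above about 55%, limit read from the data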;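 note: 0% = DMSO-treated cells and 100% = wells with medium but no cells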
# CSC inhib: cancer stem cell viability inhibitors, primary screen, luminescence | cancer stem cell-like cells viability | inhibition, % at 7.5 µM | 300,000 tested, 1.1% active | AID 2717, 2010; in the data active = inhibition above about 75%; inconclusive = no clear call, values can overlap the other calls; tested in HMLE shEcad cells
# Mdm2 MdmX PPI: inhibitors of human Mdm2-MdmX association, primary screen, cell-based, luminescence, split luciferase, SaOS-2, uHTS. SaOS-2 split-luciferase Mdm2/MdmX complementation. Protein Mdm4 (Homo sapiens) + E3 ubiquitin-protein ligase Mdm2 (Homo sapiens), …. 330,000 tested, 3% active. inhibition, % at 8 µM;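 active = inhibition of at least 50% at 8 µM in the primary screen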
# Target sequence (O15151 whole entry, looked up): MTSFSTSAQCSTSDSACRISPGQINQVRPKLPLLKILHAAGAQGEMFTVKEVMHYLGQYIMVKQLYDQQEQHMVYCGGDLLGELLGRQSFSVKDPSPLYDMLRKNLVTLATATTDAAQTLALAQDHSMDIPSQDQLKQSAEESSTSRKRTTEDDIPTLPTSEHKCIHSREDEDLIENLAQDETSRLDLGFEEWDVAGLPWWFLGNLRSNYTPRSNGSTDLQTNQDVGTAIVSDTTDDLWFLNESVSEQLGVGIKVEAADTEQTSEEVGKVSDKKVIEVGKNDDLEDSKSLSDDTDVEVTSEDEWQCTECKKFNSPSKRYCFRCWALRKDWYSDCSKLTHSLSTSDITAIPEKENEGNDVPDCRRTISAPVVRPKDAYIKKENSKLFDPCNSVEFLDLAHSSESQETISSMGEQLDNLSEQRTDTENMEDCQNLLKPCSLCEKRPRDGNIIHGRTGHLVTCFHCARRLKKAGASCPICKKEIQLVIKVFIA
# Target sequence (Q00987 whole entry, looked up): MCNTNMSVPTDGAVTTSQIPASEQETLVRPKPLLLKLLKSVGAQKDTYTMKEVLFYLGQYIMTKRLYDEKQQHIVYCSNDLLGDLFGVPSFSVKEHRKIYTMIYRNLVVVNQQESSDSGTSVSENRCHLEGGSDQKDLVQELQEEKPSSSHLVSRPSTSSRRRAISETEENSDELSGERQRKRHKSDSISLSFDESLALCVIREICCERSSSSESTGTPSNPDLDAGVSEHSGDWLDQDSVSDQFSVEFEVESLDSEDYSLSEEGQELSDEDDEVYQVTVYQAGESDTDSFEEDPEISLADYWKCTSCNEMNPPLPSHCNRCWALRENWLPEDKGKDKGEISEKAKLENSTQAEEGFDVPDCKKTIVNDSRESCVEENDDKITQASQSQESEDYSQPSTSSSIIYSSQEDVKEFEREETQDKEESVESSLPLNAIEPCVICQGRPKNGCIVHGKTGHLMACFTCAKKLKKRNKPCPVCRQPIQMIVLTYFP
# Jurkat NFkB inh: inhibitors of induced NF-kB luciferase reporter, primary screen, TCR NF-kB activation inhibitor project, cell-based, luminescence, uHTS; Jurkat, PMA/ionomycin-induced NF-kB luciferase reporter; AID 435003, 2010; inhibition, % at 4 µM; 330,000 tested, 0.53% active; in the data active = inhibition above about 50%
# 697 NFkB inh: inhibitors of PMA/ionomycin-induced NF-kB reporter, 697 cells, primary screen, B-cell NF-kB inhibitor project, cell-based, luminescence, uHTS | 697 B-cell NF-kB luciferase reporter, 16 h | inhibition, % at 4 µM | 330,000 tested, 0.33% active | AID 435022, 2010; in the data active = inhibition above about 35%
# aSyn 5UTR inh: MLPCN primary screen, SNCA 5' untranslated region; alpha-synuclein 5'UTR reporter, inhibitor activity; inhibition, % (tested at 7.5 µM); 300,000 tested, 0.82% active; AID 1813, 2009; in the data active = inhibition above about 60%; inconclusive = no clear call, values can overlap the other calls;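 note: H4 neuroglioblastoma cells stably carrying SNCA 5'UTR luciferase fusion; 0% = DMSO wells and 100% = positive control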
# Mdm2 MdmX conf: Mdm2-MdmX complex disruptors, retested hits, confirmation, luminescence, single concentration; shares compounds with Mdm2 MdmX PPI; Mdm2-MdmX binding, luminescent assay; inhibition, % at 8 µM; 10,000 tested, 55% active; AID 489028, 2010; in the data active = inhibition above about 40%
# Full FLuc ctr: full-length luciferase signal inhibition, confirmation, counter-screen for Mdm2/MdmX interaction inhibitor project, cell-based, single concentration, SaOS-2. shares compounds with Mdm2 MdmX PPI. SaOS-2 full-length luciferase counterscreen, luminescence. inhibition, % at 8 µM. 6,200 tested, 77% active. AID 504607, 2011;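 active = mean inhibition at 8 µM reaching about 37%, which flags the compound as non-specific, limit read from the data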;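 note: p53-null SaOS-2 cells with luciferase driven by a doxycycline-inducible promoter; compound on cells about two nights before reading with doxycycline added after day one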
# * hit, by the source's call; ? = inconclusive; . = no result given. A selection: hits, their analogues and other compounds. The true share with any hit is near 4.5%.
SMILES,Gli-Sufu antag,CSC inhib,Mdm2 MdmX PPI,Jurkat NFkB inh,697 NFkB inh,aSyn 5UTR inh,Mdm2 MdmX conf,Full FLuc ctr
CC/C(=C\C1CCCCC1)C(NP(=O)(c1ccccc1)c1ccccc1)c1ccccc1 (stereo not drawn),5.5,126.3*,55.4*,23.3,6.6,22.7,15.2,.
O=C1N/C(=C/c2cccs2)C(=O)N1Cc1ccc(Br)cc1,6.4,-10.7,53.6*,14.0,-10.1,5.4,8.4,.
CCOC(=O)c1ccc(NC(=O)c2c(N)n(C)c(=O)n(C)c2=O)cc1,-1.3,-23.9,84.6*,-26.4,-10.5,-25.9,8.9,.
COc1ccc(C(=O)NNC(=O)c2ccc3ccccc3c2)cc1,6.9,.,.,.,.,.,.,.
CCCc1sc(N/N=C/c2ccccn2)nc1-c1ccc(F)cc1,59.7*,93.4*,69.3*,-14.1,-22.2,7.3,35.5,45.1*
Cc1cc(C)c(C#N)c(SCc2ccccc2[N+](=O)[O-])n1,0.8,2.4,13.8,16.3,7.5,18.0,.,.
O=C(c1ccccc1Cl)N1CCN(C(=O)C2CCCO2)CC1 (stereo not drawn),-3.4,.,1.0,15.1,15.0,.,.,.
C=CCC1(N(C(C)=O)c2ccccc2)CCCCC1,-5.0,0.7,-1.4,-10.0,-7.6,23.2,.,.
O=C(Oc1c(-c2ccccc2)c(=O)n2c3c(cccc13)CC2)c1ccco1,-3.3,-2.3,53.8*,20.7,18.9,-30.1,12.1,.
CN1CCC(N(C)C(=O)/C=C/c2cn(-c3ccccc3)nc2-c2cccs2)CC1,29.8,42.4,76.3*,-25.0,17.0,-57.1,34.8,67.0*
COCCCn1c(SCC(=O)n2c(C)c(C)c3ccccc32)nnc1-c1ccoc1C,2.2,7.5,2.7,20.3,-3.6,18.2,.,.
O=C(O)c1cccc(N/N=C/c2cccnc2)c1,-72.9,.,.,.,.,-14.0,.,.
C=CCN(C(=O)c1csnn1)C(C(=O)NCc1ccc(F)cc1)c1ccccc1 (stereo not drawn),-11.2,.,23.3,3.9,3.2,0.2,.,.
CCOc1ccc(/C=N/NC(=O)COc2ccccc2-c2ccccc2)cc1,-0.6,77.8*,50.9*,16.3,-9.2,-7.9,44.0*,51.5*
O=C(/C=C/Nc1ccc(F)cc1)c1cccs1,-89.0,-2.0,-174.0,-126.7,-179.6,-114.5,.,.
COc1ccc(/C=N\NC(=O)C2C(=O)NCC2c2ccccc2)cc1O (stereo not drawn),-4.7,2.6,-7.4,3.5,-1.8,-0.1,.,.
COc1ccc(/C=N/NC(=O)c2ccc(COCC(F)(F)C(F)F)cc2)cc1,-6.2,-5.7,-6.6,-11.2,-32.2,16.1,.,.
CCCN1CCC(NCc2cn(C)nc2-c2ccc(Oc3ccccc3)cc2)CC1,11.4,6.2,64.7*,-4.4,-10.3,-33.2,64.8*,56.5*
O=C(Nc1ccccc1)c1ccccc1NS(=O)(=O)c1ccc(Cl)s1,-21.9,43.3,84.8*,17.8,3.2,-1.5,62.0*,27.7
O=C(CC1SC(N2CCCCC2)=NC1=O)Nc1cccc(C(=O)N2CCCC(C(F)(F)F)C2)c1 (stereo not drawn),-31.9,.,.,.,.,.,.,.
CSc1nc2c(cnn2-c2ccc(C)c(C)c2)c(=O)[nH]1,9.9,-1.9,53.1*,-3.0,-4.8,8.9,5.2,.
Cc1cc(OCC(=O)Nc2sc3c(c2C#N)CC(C)(C)NC3(C)C)c(C(C)C)cc1Cl,0.3,55.5,47.1,-9.8,-9.9,11.2,.,.
CCCCN(CC)CCCNC(=O)c1cc2c(=O)n(C)c3ccccc3c2n1C,16.2,2.9,69.0*,-71.4,20.7,-29.2,22.6,.
N/C(=N\OC(=O)CC(c1ccccc1)c1ccccc1)c1cccnc1,0.7,22.3,88.3*,0.6,-13.0,-16.7,63.8*,99.6*
O=C(Nc1nc2ccccc2s1)C1CCN(S(=O)(=O)c2cc([N+](=O)[O-])ccc2Cl)CC1,39.4,?,95.7*,28.4,0.1,-80.6,87.5*,37.9*
SMILES,Gli-Sufu antag,CSC inhib,Mdm2 MdmX PPI,Jurkat NFkB inh,697 NFkB inh,aSyn 5UTR inh,Mdm2 MdmX conf,Full FLuc ctr
Cn1nc(-c2ccc(Cl)cc2)c2cc(C(=O)N3CCN(c4ccccn4)CC3)sc21,15.6,66.5,55.0*,11.1,-17.2,-23.7,15.8,.
Cc1ccc(S(=O)(=O)N2CCOCC2)cc1C(=O)Nc1nc(-c2cccnc2)cs1,0.2,-4.4,7.7,-1.6,-20.1,-7.9,.,.
Cc1cc(C)nc(SC2CCCCC2NS(=O)(=O)c2ccccc2)n1 (stereo not drawn),-6.6,.,29.7,-18.0,-5.9,13.8,.,.
O=C(Nc1nc(-c2cc(Cl)sc2Cl)cs1)c1ccc(Br)s1,9.6,39.4,79.6*,7.4,-30.6,-44.8,7.1,.
Cc1cc2nnc(SCC(=O)NCc3cccs3)n2c2ccccc12,-0.1,1.2,21.7,46.0,-22.2,-27.3,.,.
COc1cc2c(cc1OC)C(=O)N1[C@H]3c4ccccc4OC[C@@H]3[C@H](c3ccccc3)[C@]1(C)C(=O)N2,-1.7,6.9,28.0,-37.4,-155.6,.,.,.
Cc1ccc(C(=O)Nc2nc(-c3ccccn3)cs2)cc1S(=O)(=O)N1CCOCC1,37.2,.,88.6*,35.6,-57.9,.,81.3*,23.2
COc1ccc(-c2cc(=O)oc3c(C)c(OC(=O)c4cccs4)ccc23)cc1,-9.0,12.8,85.0*,9.8,-7.8,2.3,47.2*,32.9
CC(C)(C)c1ccc(/C=C(\c2nc3ccccc3[nH]2)S(=O)(=O)c2ccccc2)cc1,-9.6,125.4*,92.5*,9.5,18.5,-77.7,99.8*,51.5*
CCCCn1c(SCC(=O)N2CCCc3ccccc32)nc2c1c(=O)n(C)c(=O)n2C,15.6,-20.7,9.6,0.4,-21.4,5.3,.,.
COc1ccc2c(c1)[nH]c(=O)c1sc3ccccc3c12,-14.8,-4.4,60.3*,-51.8,-46.8,50.7,18.6,.
Cc1[nH]c2ccccc2c1/C=N/n1cnnc1,-8.2,-16.5,13.4,-18.9,6.8,9.4,.,.
CCCOC1CCCN(C(=O)c2ccc(OC3CCN(Cc4ccccn4)CC3)cc2)C1 (stereo not drawn),15.5,17.9,14.3,-2.0,-21.9,13.4,.,.
Cc1ccc2oc(=O)n(Cc3ccccc3)c2c1,-2.4,-2.8,12.7,11.3,-10.8,-14.2,.,.
CC1CCN(Cc2c(O)ccc3c(=O)c(-c4nc5ccccc5s4)c(N)oc23)CC1,12.4,.,50.7*,-13.6,-26.9,-62.2,21.9,.
